Experimental data published in PubChem BioAssay (NCI).
Values joined by “and” are separate entries in the source; they are usually repeats but may differ in a detail not shown here. Equal values may be shown once. This is part of a sample that, as a whole, favours compounds with a hit. Of some 83,000 tested, about 20% had one in any assay.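 Percent growth is the endpoint: 0 to 100 indicates growth inhibition (40 means 60% inhibition), 0 means no net growth, and negative values indicate cell death.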 Some structures have more than one record in an assay (separate samples or runs), and their calls can disagree. Active and inactive are the calls of the source. Rule for the calls: active = growth percent below 10; inactive = the rest. *1 amine or outer side, *2 acyl side, *3 side chain or, on linkers, in order; H or OH if unused. Where a SMILES comes first, the peptide text is derived from it. Bridges are numbered along the chain shown (N, C = ends). Roman numbers before positions name the chains, in order. [ ]: non-standard residue; d: D form. Actinocin(1to9) = Cc1c2oc3c(C)ccc(C(=O)[*:2])c3nc-2c(C(=O)[*:1])c(N)c1=O; NMeV = CN[CH](C(=O)O)C(C)C; Sar = CNCC(=O)O

Experiments:
Assay in all cases: NCI-60 one-dose screen, 48 h (100 = growth as untreated, 0 = no growth, -100 = all killed)
Settings in all cases: 10 µM unless noted
DU-145 prostate = system: DU-145 prostate
K-562 leukemia = system: K-562 leukemia
MALME-3M melanoma = system: MALME-3M melanoma
MDA-MB-231 breast = system: MDA-MB-231 breast
RXF 393 renal = system: RXF 393 renal
SF-268 CNS = system: SF-268 CNS
SF-295 CNS = system: SF-295 CNS
SF-539 CNS = system: SF-539 CNS
UACC-257 melanoma = system: UACC-257 melanoma
M14 melanoma = system: M14 melanoma

| SMILES | growth (DU-145 prostate) | growth (K-562 leukemia) | growth (MALME-3M melanoma) | growth (MDA-MB-231 breast) | growth (RXF 393 renal) | growth (SF-268 CNS) | growth (SF-295 CNS) | growth (SF-539 CNS) | growth (UACC-257 melanoma) | growth (M14 melanoma) |
| --- | --- | --- | --- | --- | --- | --- | --- | --- | --- | --- |
| CC(O)C(O)C(O)C(O)C(O)C(=O)NNc1ccccc1 (stereo not given) | 96.4% (inactive) | 67.7% (inactive) | 105% (inactive) | 81.1% (inactive) | 119% (inactive) | 87.4% (inactive) | 86.4% (inactive) | 92.7% (inactive) | 100% (inactive) | 85% (inactive) |
| O=C(Nc1ccc(Cl)c(Cl)c1)Nc1ccccc1O | 118% (inactive) | 48.7% (inactive) | 114% (inactive) | 82.5% (inactive) | 101% (inactive) | 92.9% (inactive) | 75.5% (inactive) | 91.5% (inactive) | 78.2% (inactive) | 58.4% (inactive) |
| O=C(Cc1ccccc1)C(F)(F)F | 103% (inactive) | 94.5% (inactive) | 99.4% (inactive) | 96.5% (inactive) | 104% (inactive) | 98.9% (inactive) | 101% (inactive) | 97% (inactive) | 18.1% (inactive) | 99.6% (inactive) |
| CCC(C)C1NC(=O)C(NC(=O)c2c3nc4c(C(=O)NC5C(=O)NC(C(C)CC)C(=O)N6CCCC6C(=O)N(C)CC(=O)N(C)C(C(C)C)C(=O)OC5C)ccc(C)c4oc-3c(C)c(=O)c2N)C(C)OC(=O)C(C(C)C)N(C)C(=O)CN(C)C(=O)C2CCCN2C1=O (stereo not given) (I: TIP[Sar][NMeV] / II: TIP[Sar][NMeV]; ester I:1-I:C, II:1-II:C; linker I:N-II:N via Actinocin(1to9); configuration not given here) | 15.5% (inactive) | 1.13% (active) | -74.1% (active) | -12.7% (active) | 1.32% (active) | -11.7% (active) | -11.3% (active) | -36.9% (active) | -8.32% (active) | -95.6% (active) |
| CCCCCC/C=C1\CCC(CN2CCCC2)C1=O (stereo not given) | 107% (inactive) | 57.3% (inactive) | 119% (inactive) | 102% (inactive) | 95.6% (inactive) | 102% (inactive) | 111% (inactive) | 114% (inactive) | 92.1% (inactive) | 93.3% (inactive) |
| O=[N+]([O-])c1ccc(N2CCN(Cc3ccccc3)CC2)c2c1no[n+]2[O-] | 26.8% (inactive) | -43.5% (active) | 13.5% (inactive) | -3.1% (active) | -5.34% (active) | -1.56% (active) | 6.45% (active) | 0.0788% (active) | 55.9% (inactive) | 30.3% (inactive) |
| CN1CCC(CN2c3ccccc3Sc3ccccc32)C1 (stereo not given) | 92.4% (inactive) | 38% (inactive) | 79.8% (inactive) | 59.5% (inactive) | 91.4% (inactive) | 89.2% (inactive) | 95.7% (inactive) | 86.3% (inactive) | 88.6% (inactive) | 73.6% (inactive) |
| Nc1ccc(C(=O)/C=C/c2ccccc2)cc1 | 62.1% (inactive) | 14.3% (inactive) | 93.9% (inactive) | 98.2% (inactive) | 104% (inactive) | 85.8% (inactive) | 101% (inactive) | 102% (inactive) | 108% (inactive) | 80.4% (inactive) |
| Nc1cc(-c2ccccc2)ccc1O | 103% (inactive) | 59.2% (inactive) | 121% (inactive) | 82.7% (inactive) | 30.3% (inactive) | 78.2% (inactive) | 134% (inactive) | 105% (inactive) | 120% (inactive) | 103% (inactive) |
| COc1ccc2c(c1OC)OCC(CN(C)C)C2=O (stereo not given) | 91.9% (inactive) | -100% (active) | 71.5% (inactive) | 96.7% (inactive) | 98% (inactive) | 110% (inactive) | 96.2% (inactive) | 97.1% (inactive) | 99.1% (inactive) | 98.5% (inactive) |
| CCSc1nc2ccccc2o1 | 111% (inactive) | 100% (inactive) | 118% (inactive) | 112% (inactive) | 110% (inactive) | 96.1% (inactive) | 113% (inactive) | 96.3% (inactive) | 106% (inactive) | 109% (inactive) |
| O=C(NOC(=O)c1ccccc1)c1ccccc1 | 112% (inactive) | 40.8% (inactive) | 109% (inactive) | 111% (inactive) | 110% (inactive) | 101% (inactive) | 112% (inactive) | 102% (inactive) | 124% (inactive) | 104% (inactive) |
| CCN(CC)CCNC(Cc1ccccc1)c1ccc(OCc2ccccc2)cc1 (stereo not given) | 98.5% (inactive) | 14.9% (inactive) | 88.6% (inactive) | 50% (inactive) | 63.4% (inactive) | 84.5% (inactive) | 74.5% (inactive) | 57% (inactive) | -40.7% (active) | -29.6% (active) |
| CC[n+]1ccc(Nc2ccc(NC(=O)c3ccc(Nc4cc[n+](CC)c5ccc([N+](=O)[O-])cc45)cc3)cc2)cc1 | 91.9% (inactive) | 48.2% (inactive) | 40% (inactive) | 114% (inactive) | 97.9% (inactive) | 86.1% (inactive) | 59.3% (inactive) | 94.5% (inactive) | 56.2% (inactive) | 83.7% (inactive) |
| COc1cc(NCc2ccc3nc(N)nc(N)c3c2C)cc(OC)c1OC (tested in a mixture with another compound) | 49.6% (inactive) | 27.9% (inactive) | 37.2% (inactive) | 61.6% (inactive) | 30.1% (inactive) | 24.1% (inactive) | 17.1% (inactive) | 25.3% (inactive) | 23.5% (inactive) | 20.9% (inactive) |
| OC(c1cc(-c2ccc(C(F)(F)F)cc2)nc(C(F)(F)F)c1)C1CCCCN1 (stereo not given) | -16.1% (active) and -94.1% (active) and 32.1% (inactive) | -47.5% (active) and -65.5% (active) and -27.9% (active) | 22% (inactive) and -88.6% (active) and 60.1% (inactive) | -57.8% (active) and -85.1% (active) and -19% (active) | -94.4% (active) and -93% (active) and 39% (inactive) | -42.1% (active) and -39.4% (active) and 29.8% (inactive) | 188% (inactive) | -41.7% (active) and -76.5% (active) and 40.2% (inactive) | -68.6% (active) and 68.3% (inactive) and -8.76% (active) | -77% (active) and -84.3% (active) and -76.6% (active) |
| CCCCCCCCCCCC[n+]1ccc(CCCCCCCCC)cc1 | -83.6% (active) | -37.4% (active) | -76.4% (active) | -81.1% (active) | -78.9% (active) | -79.2% (active) | -51.3% (active) | -80.7% (active) | -18.4% (active) | -82.6% (active) |
| O=C1C=CC(=O)N1c1cc(Cl)c(Cl)cc1Cl | 109% (inactive) | 93.9% (inactive) | 96.6% (inactive) | 120% (inactive) | 106% (inactive) | 102% (inactive) | 97.5% (inactive) | 109% (inactive) | 101% (inactive) | 103% (inactive) |
| CCCCC(C=O)(C=C=C(C)C)CC (stereo not given) | 113% (inactive) | 111% (inactive) | 97.7% (inactive) | 114% (inactive) | 106% (inactive) | 102% (inactive) | 95% (inactive) | 98% (inactive) | 98.1% (inactive) | 102% (inactive) |
| CCCCCCCCCCCC(=O)OC(C)C(=O)NCCCC (stereo not given) | 105% (inactive) | 94.1% (inactive) | 96.4% (inactive) | 113% (inactive) | 107% (inactive) | 101% (inactive) | 102% (inactive) | 108% (inactive) | 96.4% (inactive) | 105% (inactive) |
| O=C1/C(=C/c2ccccn2)CCc2ccccc21 | 103% (inactive) | 7.2% (active) | 103% (inactive) | 106% (inactive) | 107% (inactive) | 102% (inactive) | 96.8% (inactive) | 95.4% (inactive) | 105% (inactive) | 108% (inactive) |
| Cc1c(O)ccc(SC#N)c1C | 115% (inactive) | 104% (inactive) | 129% (inactive) | 84.9% (inactive) | 112% (inactive) | 87.1% (inactive) | 129% (inactive) | 94.2% (inactive) | 107% (inactive) | 97.4% (inactive) |
| O=[N+]([O-])c1ccc(C(Br)c2ccc([N+](=O)[O-])cc2)cc1 | 111% (inactive) | 25.4% (inactive) | 101% (inactive) | 93.8% (inactive) | 117% (inactive) | 84.8% (inactive) | 80.6% (inactive) | 110% (inactive) | 98.1% (inactive) | 22.6% (inactive) |
